According to PubChem BioAssay (NCATS):
Inconclusive results are not listed. Where a call stands in place of a potency, no number is given. Values without a mark were called inactive. The source made the active and inactive calls. Calls follow the shape of the dose curve; as a rule, active = well fitted curve in the direction sought with a large enough effect; inconclusive = small, poorly fitted or top-dose-only effect, or another doubt; inactive = no such curve, though single readings can be large; an effect the other way counts as inactive or inconclusive.

Assays:
[1] = molecular target: Rap guanine nucleotide exchange factor 3 (Homo sapiens) (UniProt O95398); assay: Confirmatory qHTS for antagonist of cAMP-regulated guanine nucleotide exchange factor 3 (EPAC1) (AID 1645880); settings: EPAC1 Rap1B-BODIPY-GDP exchange, fluorescence; activity, negative = inhibition: at 115 µM (top of the series); also: nearly all actives have a fitted effect of over 55% in size; also: potency is read from the fitted curve at half-maximal effect
How it was run: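 Nucleotide exchange uses 100 nM EPAC1, 250 nM RAP1B-BODIPY-GDP and 50 uM GDP, with compounds in a concentration-titration series. After 5 min at room temperature, fluorescence (480 nm ex/540 nm em) is read every 5 min for 30 min. Data are normalized to control ATA and DMSO.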

[2] = molecular target: Rap guanine nucleotide exchange factor 3 (Homo sapiens) (UniProt O95398); assay: Confirmatory qHTS for agonist of cAMP-regulated guanine nucleotide exchange factor 3 (EPAC1) (AID 1645881); also: nearly all actives have a fitted effect of over 75% in size; also: potency is read from the fitted curve at half-maximal effect;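 as to activation: EPAC1 catalysed release of BODIPY-GDP from Rap1B seen as fluorescence loss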
[3] = molecular target: Rap guanine nucleotide exchange factor 4 (Homo sapiens) (UniProt Q8WZA2); assay: Confirmatory qHTS for agonist of cAMP-regulated guanine nucleotide exchange factor 4 (EPAC2) (AID 1645884);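 also: nucleotide exchange releases bodipy-GDP from Rap1 and this lowers its fluorescence; nearly all actives have a fitted effect of over 65% in size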; also: potency is read from the fitted curve at half-maximal effect
[4] = molecular target: Rap guanine nucleotide exchange factor 3 (Homo sapiens) (UniProt O95398); assay: Counterscreen qHTS for antagonist of cAMP-regulated guanine nucleotide exchange factor 3 (EPAC1) (AID 1645888);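 also: fluorescence loss as bound BODIPY-GDP is released from Rap1B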
How it was run: (§1)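 Measured: fluorescence of BODIPY-GDP bound to Rap1B, which falls as exchange proceeds. Conditions include 50 uM competing GDP, 5 and 30 min reads, and a later cAMP challenge for antagonist detection.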

[5] = molecular target: Rap guanine nucleotide exchange factor 3 (Homo sapiens) (UniProt O95398); assay: Counterscreen qHTS for agonist of cAMP-regulated guanine nucleotide exchange factor 3 (EPAC1) (AID 1645889); also: nearly all actives have a fitted effect of over 40% in size; also: potency is read from the fitted curve at half-maximal effect
How it was run: as §1

Sequence of Rap guanine nucleotide exchange factor 3 (Homo sapiens) (O95398 whole entry, looked up): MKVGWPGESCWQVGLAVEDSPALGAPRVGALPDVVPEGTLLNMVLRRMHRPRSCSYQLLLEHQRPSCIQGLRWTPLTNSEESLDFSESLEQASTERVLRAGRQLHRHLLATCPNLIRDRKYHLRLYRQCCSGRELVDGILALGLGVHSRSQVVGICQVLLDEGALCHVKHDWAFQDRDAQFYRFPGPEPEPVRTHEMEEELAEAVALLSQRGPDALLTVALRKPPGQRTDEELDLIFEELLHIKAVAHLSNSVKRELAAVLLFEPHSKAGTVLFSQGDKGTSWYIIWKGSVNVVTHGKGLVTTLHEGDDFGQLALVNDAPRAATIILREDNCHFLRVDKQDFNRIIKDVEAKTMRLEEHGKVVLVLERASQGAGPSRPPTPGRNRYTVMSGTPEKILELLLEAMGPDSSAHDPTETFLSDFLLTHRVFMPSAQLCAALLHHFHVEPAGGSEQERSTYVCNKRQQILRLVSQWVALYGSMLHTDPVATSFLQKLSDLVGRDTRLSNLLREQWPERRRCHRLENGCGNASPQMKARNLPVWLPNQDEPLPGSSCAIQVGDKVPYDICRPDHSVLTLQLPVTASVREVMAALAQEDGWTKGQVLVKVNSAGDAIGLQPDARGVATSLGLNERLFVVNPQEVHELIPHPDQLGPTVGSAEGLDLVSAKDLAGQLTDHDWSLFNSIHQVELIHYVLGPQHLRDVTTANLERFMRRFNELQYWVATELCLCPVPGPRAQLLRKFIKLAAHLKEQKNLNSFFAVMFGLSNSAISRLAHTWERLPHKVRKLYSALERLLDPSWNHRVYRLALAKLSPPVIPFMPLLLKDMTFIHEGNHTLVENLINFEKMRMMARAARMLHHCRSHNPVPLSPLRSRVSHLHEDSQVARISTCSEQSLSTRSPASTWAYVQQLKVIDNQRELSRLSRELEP
Sequence of Rap guanine nucleotide exchange factor 4 (Homo sapiens) (Q8WZA2 whole entry, looked up): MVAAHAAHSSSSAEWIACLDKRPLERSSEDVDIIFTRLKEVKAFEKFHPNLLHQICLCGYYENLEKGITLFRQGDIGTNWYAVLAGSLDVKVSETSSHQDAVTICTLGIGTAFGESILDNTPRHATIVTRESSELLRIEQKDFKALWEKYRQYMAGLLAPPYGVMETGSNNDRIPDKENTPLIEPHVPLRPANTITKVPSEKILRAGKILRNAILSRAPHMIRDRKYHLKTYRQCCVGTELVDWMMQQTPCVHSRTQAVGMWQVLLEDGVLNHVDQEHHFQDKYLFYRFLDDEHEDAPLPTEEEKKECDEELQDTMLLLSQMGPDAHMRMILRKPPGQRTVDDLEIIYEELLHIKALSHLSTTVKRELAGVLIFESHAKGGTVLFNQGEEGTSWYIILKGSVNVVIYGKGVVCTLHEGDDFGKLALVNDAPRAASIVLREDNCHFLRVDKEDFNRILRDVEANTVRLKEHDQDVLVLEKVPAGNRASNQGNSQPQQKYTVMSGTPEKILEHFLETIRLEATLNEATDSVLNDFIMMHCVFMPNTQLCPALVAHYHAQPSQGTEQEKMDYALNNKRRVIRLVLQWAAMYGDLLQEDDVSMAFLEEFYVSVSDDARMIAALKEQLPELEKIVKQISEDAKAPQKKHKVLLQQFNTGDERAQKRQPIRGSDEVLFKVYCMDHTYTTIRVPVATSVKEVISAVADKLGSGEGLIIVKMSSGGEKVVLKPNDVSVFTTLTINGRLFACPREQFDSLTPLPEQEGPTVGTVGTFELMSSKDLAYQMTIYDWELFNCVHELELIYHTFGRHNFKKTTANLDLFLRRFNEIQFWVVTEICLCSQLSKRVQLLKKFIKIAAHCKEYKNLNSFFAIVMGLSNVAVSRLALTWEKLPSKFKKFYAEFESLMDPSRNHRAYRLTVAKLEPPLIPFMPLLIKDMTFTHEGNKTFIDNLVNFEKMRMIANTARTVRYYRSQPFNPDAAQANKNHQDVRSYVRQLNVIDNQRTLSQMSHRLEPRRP

Structure (SMILES)	Potency [1]	Potency [2]	Potency [3]	Potency [4]	Potency [5]	activation [3]	activity change, negative = inhibition [4]	activation [5]
C[C@H](CO)N1C[C@H](C)[C@@H](CN(C)C)Oc2c(NS(=O)(=O)c3ccccc3)cccc2C1=O	inactive	inactive	inactive	inactive	inactive	–	–	–
Cc1ccccc1-c1cc2nc(NCCN3CCNC3=O)n(C)c(=O)c2s1	inactive	inactive	inactive	inactive	inactive	–	–	–
Oc1ccc(/C=N/Nc2ncnc3nc[nH]c23)cc1	inactive	inactive	–	–	–	-0.35% [at 17.1 µM, percent relative to cAMP agonist control]	4.9% [at 30.8 µM]	4.78% [at 30.8 µM]
O=C(Cc1ccccc1)Nn1c(O)c(/C=C2\C=Nc3ccccc32)sc1=S	inactive	112 µM (active)	100 µM (active)	inactive	39.8 µM (active)	–	–	–
CCOc1nc(-c2ccccc2)c2cc(C)ccc2n1	inactive	inactive	inactive	inactive	inactive	–	–	–
COc1ccccc1CN(C(=O)CNC(=O)c1ccco1)C(C(=O)NCC1CCCO1)c1ccc(OC)c(OC)c1 (stereo not given)	inactive	inactive	inactive	inactive	inactive	–	–	–
CCC(=O)NC(c1ccc(C)cc1)c1cc([N+](=O)[O-])c2cccnc2c1O (stereo not given)	53.6 µM (active)	inactive	inactive	inactive	inactive	–	–	–
CNC(=O)c1ccc2snnc2c1	inactive	inactive	inactive	inactive	inactive	–	–	–
O=C(O)Cc1ccc(N=Nc2c(O)c(C(=O)O)cc3ccccc23)cc1	33.8 µM (active)	inactive	inactive	inactive	inactive	–	–	–
CC(C1CC1)N(C(=O)NC1CCS(=O)(=O)C1)c1ccccc1 (stereo not given)	inactive	inactive	inactive	inactive	inactive	–	–	–
O=C(O)CCSc1nnc(COc2cccc3ccccc23)n1-c1cccc(Cl)c1	inactive	inactive	inactive	inactive	inactive	–	–	–
COc1ccc(-n2nnnc2C(c2ccccc2OC(F)(F)F)N2CCN(C/C=C/c3ccccc3)CC2)cc1 (stereo not given)	inactive	inactive	inactive	inactive	inactive	–	–	–
O=C(CN1CCCCCC1)Nc1ccccc1Oc1ccccc1	inactive	inactive	inactive	inactive	inactive	–	–	–
O=[N+]([O-])c1ccc2nc(NS(=O)(=O)c3ccc(F)cc3)sc2c1	42.6 µM (active)	inactive	inactive	inactive	inactive	–	–	–
O=C(CN1CCCC1)Nc1ccccc1Sc1ccc(Cl)cc1	inactive	inactive	inactive	inactive	inactive	–	–	–
CCOC(=O)c1cc2c(ccn2C)n1Cc1ccccc1Cl	inactive	inactive	inactive	inactive	inactive	–	–	–
COc1ccc(C(=O)c2ccc(Cl)cc2)c(OC)c1OC	inactive	inactive	–	–	–	6.47% [at 17.1 µM, percent relative to cAMP agonist control]	-1.07% [at 30.8 µM]	6.99% [at 30.8 µM]
CCOC(=O)c1c(-c2ccccc2)oc2ccc(OCC)cc12	inactive	inactive	inactive	inactive	inactive	–	–	–
COc1cc(/C=C2\SC(=Nc3ccc(Cl)c(C(=O)O)c3)NC2=O)c(Br)c(Br)c1O	2.82 µM (active)	inactive	–	–	–	9.28% [at 17.1 µM, percent relative to cAMP agonist control]	-1.87% [at 30.8 µM]	0.17% [at 30.8 µM]
COc1ccc(C2N(c3ccc(Cl)cc3)N=C(C(C)=O)N(C)N2C(C)=O)cc1 (stereo not given)	inactive	inactive	–	–	–	11.9% [at 17.1 µM, percent relative to cAMP agonist control]	-11.6% [at 30.8 µM]	29.6% [at 30.8 µM]
CN1/C(=C\C=C(/C#N)C(=O)Nc2ccc(Cl)cc2)C(C)(C)c2ccccc21	inactive	100 µM (active)	100 µM (active)	inactive	inactive	–	–	–
Cc1nnc(SCCn2c(N3CCC(Cc4ccccc4)CC3)nc3c2c(=O)[nH]c(=O)n3C)s1	inactive	inactive	inactive	inactive	inactive	–	–	–
COc1cc(C(=O)c2ccccc2)c([N+](=O)[O-])cc1OC	inactive	inactive	inactive	inactive	inactive	–	–	–
CCN(CC)CCN(C(=O)c1cc2ccccc2cc1OC)c1nc2ccc(F)cc2s1	inactive	inactive	inactive	inactive	inactive	–	–	–
